Assay outcomes from PubChem BioAssay.
Only some compounds are listed: those with a hit (about 4.6% of all), similar ones and a draw of the others.
tim23-1 inh: inhibits growth of tim23-1 mutant yeast; S. cerevisiae tim23-1 growth, BacTiter-Glo luminescence, 24 h; AID 463212; 330,000 compounds, 1.3% hits; inhibition, % at 20 µM;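 active = growth inhibition of the mutant yeast at or above 50%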;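 also: temperature-sensitive mutant grown at 25 °C; plate controls were DMSO-treated mutant yeast for no effect and medium wells lacking yeast for full effect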
PfHsp90 yeast 2: inhibits growth of yeast expressing Plasmodium falciparum Hsp90; S. cerevisiae expressing PfHsp90, BacTiter-Glo ATP, 48 h; yeast lacking PDR1 and PDR3 efflux regulators; inhibition, % at 9.4 µM; 310,000 compounds, 0.32% hits; AID 504621;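 active = every replicate shows inhibition above about 80%, whatever the replicate mean, limit read from the data; inconclusive = mean inhibition reaches the set limit but some replicate falls short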;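 also: 0% = DMSO neutral controls and 100% = 20 µM radicicol positive controls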
tim10-1 inh: growth inhibitors of tim10-1 mutant yeast. S. cerevisiae tim10-1 ts strain growth, BacTiter-Glo, 24 h. inhibition, % at 20 µM. 330,000 compounds, 2.2% hits. AID 463190;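 active = inhibition of at least 40%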;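 also: mutant grown at 25 °C; 0% = DMSO wells with yeast and 100% = wells holding no yeast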
SKKanGAS inh: inhibitors of SKKanGAS S. pyogenes growth in kanamycin (SK-promoter or general growth effect); BacTiter-Glo, 6 h; inhibition, % at 7.5 µM; 300,000 compounds, 1.3% hits; AID 1662;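 active = mean replicate score, as percent of positive control median, at least 50; inconclusive = mean below 50 but one replicate at or above 50; inactive = mean and every replicate below 50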;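 also: strain carries kanamycin resistance gene driven by streptokinase promoter and grows in 40 µg/ml kanamycin; loss of luminescence reflects streptokinase promoter inhibition or plain growth inhibition; 0% = median of DMSO wells and 100% = positive control at its reference dose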
V-ATPase pH: yeast V-ATPase proton transport regulation by pHLuorin; S. cerevisiae, pHLuorin cytosolic pH fluorescence; 350,000 compounds, 0.37% hits; AID 504577; response, % at 10 µM; in the data active = response mostly above about 7.3%, no sharp cut-off; inactive = mostly below about 5.4%; also: actives read high
TIM10 inh: TIM10 yeast growth inhibition; S. cerevisiae TIM10 strain growth, BacTiter-Glo luminescence, 24 h; inhibition, % at 10 µM; 330,000 compounds, 1.4% hits;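 active = inhibition of 40% or more at the single tested concentration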;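 also: wild-type TIM10 isogenic control strain grown at permissive 25 °C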
tim23-1 confirm: confirmation of tim23-1 mutant yeast growth inhibitors; shares compounds with tim23-1 inh; S. cerevisiae tim23-1 growth, BacTiter-Glo luminescence, 24 h; inhibition, % at 20 µM; 4,400 compounds, 83% hits; AID 463218;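 active = inhibition above about 39% in either of two replicate wells at 20 µM, limit read from the data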;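 also: temperature-sensitive tim23-1 mutant grown at 25 °C; 0% = DMSO wells with yeast and 100% = medium wells without yeast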
V-ATPase pH SP: yeast V-ATPase proton transport regulation; shares compounds with V-ATPase pH; AID 602197; S. cerevisiae pHLuorin cytosolic pH; response, % at 10 µM; 980 compounds, 2% hits; in the data active = response above about 24%;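 also: plate controls were vehicle wells for no effect and positive control wells for full effect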
* marks the source's active call; other numbers are inactive results; ? = inconclusive; . = no result shown.

SMILES | tim23-1 inh | PfHsp90 yeast 2 | tim10-1 inh | SKKanGAS inh | V-ATPase pH | TIM10 inh | tim23-1 confirm | others
C=CCN1C(=O)/C(=C/c2ccc(Br)s2)C(=O)NC1=S | 55.8* | ? | 21.4 | -0.1 | 5.0 | 17.1 | 72.5*
O=c1c2ccccc2nc(/C=C/c2ccccc2F)n1-c1ccccc1O | 54.2* | 8.3 | 29.9 | 24.3 | -2.5 | 32.7 | 48.5*
CC(C)(C)c1ccc(O)c(N=Cc2c(O)ccc3ccccc23)c1 | 51.5* | -15.2 | 14.2 | 86.7* | 0.5 | 36.5 | 54.4*
Cc1ccc([N+](=O)[O-])cc1 | 0.9 | 7.6 | -15.0 | . | 20.6* | 7.2 | . | V-ATPase pH SP=4.4
Cc1ccc2c(C)c3ccc4ccccc4c3c[n+]2c1 | . | ? | . | . | -4.7 | . | .
COC(=O)N1Cc2ccccc2-n2nncc2C1 | . | . | . | . | 3.8 | . | .
COc1cc(/C=C/[N+](=O)[O-])ccc1OC(=O)c1cccnc1 | 84.5* | 108.9* | -63.2 | 7.3 | 4.3 | 34.1 | -25.3
CN(C)c1ccc(/C=C/[N+](=O)[O-])cc1 | 46.5 | -23.1 | 11.7 | 2.9 | 0.8 | 1.8 | .
COC(=O)C1=C(c2cccc(OC)c2OC)C[C@@H]2CC[C@H]1N2C(=O)N1CCC(C)CC1 | 32.9 | -22.1 | 17.9 | 0.0 | -0.2 | 22.9 | .
O=Cc1cn(Cc2c(F)cccc2Cl)nc1-c1ccccc1 | 55.0* | 4.8 | 39.3 | -5.4 | 4.6 | 38.8 | 40.4*
c1ccc(Cn2ccnc2)cc1 | -10.7 | 7.5 | -9.2 | 0.2 | -0.5 | 4.7 | .
CN1C(=O)C(=Cc2ccccc2OCc2ccc(Cl)cc2)C(=O)N(C)C1=O | 66.7* | 8.4 | 18.3 | 3.5 | 6.4 | 24.2 | 79.5*
COC(=O)C1=C(c2ccc(S(C)(=O)=O)cc2)C[C@@H]2CC[C@H]1N2C(=O)NCc1ccc(C(F)(F)F)cc1 | -5.4 | -27.0 | -6.5 | 0.3 | -2.3 | -10.4 | .
COCCCNC(=O)c1c(NC(=O)c2ccco2)n(Cc2ccccc2)c2nc3ccccc3nc12 | 11.9 | 24.6 | 19.8 | 27.5 | -6.8 | 25.8 | .
O=C1NC(=S)N(c2ccc(F)cc2)C(=O)/C1=C\c1ccoc1 | . | -22.6 | . | . | -0.8 | . | .
N#CC(C#N)=C(C#N)c1ccc(Nc2ccccc2)cc1 | 57.0* | -0.3 | 16.4 | 5.9 | -2.4 | -21.0 | 20.4
Cc1c(OC(=O)N(C)C)ccc2c1O/C(=C\c1ccco1)C2=O | 36.4 | -17.2 | 33.2 | 0.1 | 2.0 | 14.4 | .
CCOC(=O)c1cc2c(cn1)[nH]c1ccccc12 | 20.2 | -10.8 | 1.6 | 12.5 | -3.7 | 0.1 | . | V-ATPase pH SP=0.4
N#Cc1ccccc1Cn1cc(C(=O)c2cccs2)c2ccccc21 | 61.4* | 4.8 | 8.0 | 12.6 | 2.7 | 22.3 | 12.7
COC(=O)C1=C(c2ccc(F)cc2F)C[C@@H]2CC[C@H]1N2C(=O)NCc1ccc(C(F)(F)F)cc1 | 26.7 | 0.8 | 3.3 | . | -0.2 | -8.4 | .
Cc1ccc(S(=O)(=O)Oc2ccccc2C=C2C(=O)N(C)C(=O)N(C)C2=O)cc1 | 72.9* | -3.6 | 32.8 | -0.3 | -1.8 | 38.4 | 75.4*
O=C(NC1CCCCC1)N1Cc2ccccc2-n2nncc2C1 | . | -8.1 | . | . | -0.8 | . | .
CN1CCC(O)(c2cccs2)C(C(=O)c2cccs2)C1 (stereo unspecified) | 11.8 | -6.2 | -1.8 | -2.1 | 1.4 | 1.2 | .
NC(N)=N/N=C/c1ccc(N(c2ccccc2)c2ccccc2)cc1 | 70.7* | 24.0 | -27.4 | 105.2* | 1.9 | 22.4 | 27.3*
CCOC(=O)CC(NC(=O)C(Cc1ccc(N(CCCl)CCCl)cc1)NC(C)=O)C(=O)OCC (stereo unspecified) | 18.1 | -6.0 | 3.0 | 7.6 | -2.9 | 3.5 | .
SMILES | tim23-1 inh | PfHsp90 yeast 2 | tim10-1 inh | SKKanGAS inh | V-ATPase pH | TIM10 inh | tim23-1 confirm | others
COC(=O)C(O)(c1ccc(N=Cc2ccccc2O)c(C)c1)C(F)(F)F (stereo unspecified) | 4.7 | -38.0 | -2.4 | -0.6 | 10.3 | -6.9 | .
C/C(=N\Nc1ccccc1)c1c(O)[nH]c(=O)[nH]c1=O | 4.2 | 16.9 | -38.4 | 11.2 | 15.9* | -4.1 | . | V-ATPase pH SP=-3.3
O=c1c2ccccc2nc(/C=C/c2ccccc2O)n1-c1ccccc1O | 8.9 | -5.1 | 24.1 | 16.9 | 1.0 | 5.2 | .
C=CCn1c(O)c(/C=N/N2CCCCC2c2cccnc2)c(=O)[nH]c1=S (stereo unspecified) | 22.7 | 11.5 | 12.2 | 7.4 | -1.7 | 6.4 | .
O=C(O)C(Br)CBr (stereo unspecified) | -21.0 | -19.2 | -13.0 | . | -3.7 | 1.3 | .
Cc1ccc(C2C(S(C)(=O)=O)=C(O)C(=O)N2c2ccccc2)cc1 (stereo unspecified) (tested in a mixture with another compound) | 12.8 | 19.3 | 3.1 | 5.1 | 7.7* | 6.3 | . | V-ATPase pH SP=-1.2
CC(=O)C1CCC2C3CCC4CC(O)CCC4(C)C3CCC12C (stereo unspecified) | 55.6* | 12.2 | 34.4 | 7.9 | 9.6 | 11.4 | 49.1*
CCCCCn1c(=O)c(C(=O)NCc2ccc(Cl)cc2)c(O)c2ccccc21 | 14.1 | 26.0 | -4.9 | 16.8 | -2.2 | -10.3 | .
COc1cccc(C2CC3C(=O)C=CC2N3Cc2ccccc2)c1 (stereo unspecified) | 54.6* | 4.3 | 37.8 | 10.8 | 1.6 | 39.8 | 47.2*
CCC(C)(C)n1nnnc1C(c1cccs1)N1CC=C(c2ccc(F)cc2)CC1 (stereo unspecified) | 57.0* | -3.7 | 21.1 | -3.3 | 2.6 | 39.5 | 51.9*
CCNC(=O)NC(=O)C(C)OC(=O)c1c(C)nn(Cc2ccccc2Cl)c1Cl (stereo unspecified) | 9.4 | 25.8 | 13.5 | -6.9 | -1.0 | 25.5 | .
O=Cc1cn(Cc2ccc(Br)cc2)c2ccccc12 | 59.5* | -53.4 | 26.9 | 22.6 | -1.1 | 24.5 | 39.0
c1ccc(-c2ccc(CN3Cc4ccccc4-n4nncc4C3)cc2)cc1 | . | . | . | . | -2.7 | . | .
C[N+](C)(C)CCc1ccc(O)cc1 | -15.9 | 0.3 | -10.5 | -1.2 | -1.3 | -0.5 | .
O=c1oc2ccccc2c(O)c1C(c1ccc([N+](=O)[O-])cc1)c1c(O)c2ccccc2oc1=O | . | -34.5 | . | 61.9* | 11.8* | . | . | V-ATPase pH SP=1.1
COC1/C=C/C=C(\C)Cc2cc(O)c(Cl)c(c2)N(C)C(=O)CC(OC(=O)C(C)C)C2(C)OC2C(C)C2CC1(O)NC(=O)O2 (stereo unspecified) | . | 34.8 | . | . | -0.4 | . | .
CN1C(=O)C(=Cc2ccccc2Oc2ccc(Cl)cc2)C(=O)N(C)C1=O | 29.3 | -19.4 | -3.4 | 11.1 | -1.0 | -4.9 | .
CCc1ccc(-c2nn(Cc3ccccc3)cc2C=O)cc1 | 54.3* | -42.4 | 32.5 | 6.6 | -1.1 | 29.7 | 58.0*
Cc1ccc2nc(N3CCN(C)CC3)[nH]c2c1 | 8.8 | -4.6 | -4.9 | -1.7 | 12.4* | -4.4 | . | V-ATPase pH SP=0.5
CCCCCCCCc1ccc(O)cc1 | 50.5* | 19.9 | 16.5 | . | 27.4* | -1.5 | 39.5*
